Laboratory results taken from PubChem BioAssay (Tox21).
Records with an inconclusive call do not appear. A call without a number means that no potency is given here. Some compounds were tested as several samples or in several runs, with calls that do not always agree. Calls of active or inactive are those of the source. Unless noted, calls come from the whole dose curve; as a rule, active = well fitted curve in the direction sought with a large enough effect in the repeat runs; inconclusive = weak or mixed curves; inactive = no such curve, though single readings can be large; an effect the other way counts as inactive or inconclusive.

Assays:
[1] = qHTS assay to identify small molecule antagonists of the glucocorticoid receptor (GR) signaling pathway - cell viability counter screen (AID 720693); note: nearly all actives have a fitted effect of over 55% in size
[2] = qHTS assay for identifying genotoxic compounds that show differential cytotoxicity against isogenic chicken DT40 cell lines with known DNA damage response pathways - wild type cell line (AID 743012); note: nearly all actives have a fitted effect of over 60% in size; note: potency is the fitted concentration of half-maximal effect
Procedure, shortened: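 Quantitative HTS on parental DT40 cells: 40 h compound treatment at 37 C/5% CO2, with viability then determined by CellTiter-Glo luminescence. Values serve as the DNA repair-proficient reference for differential cytotoxicity.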

[3] = qHTS assay for identifying genotoxic compounds that show differential cytotoxicity against isogenic chicken DT40 cell lines with known DNA damage response pathways - Rev3 mutant cell line (AID 743014); note: nearly all actives have a fitted effect of over 55% in size; note: potency is the fitted concentration of half-maximal effect
[4] = qHTS assay for identifying genotoxic compounds that show differential cytotoxicity against isogenic chicken DT40 cell lines with known DNA damage response pathways - Rad54/Ku70 mutant cell line (AID 743015); note: nearly all actives have a fitted effect of over 60% in size; note: potency is the fitted concentration of half-maximal effect
[5] = qHTS assay to identify small molecule antagonists of the androgen receptor (AR) signaling pathway - cell viability counter screen (AID 743033; note: nearly all actives have a fitted effect of over 45% in size)
[6] = target: Androgen receptor (Homo sapiens) (UniProt P10275); experiment: qHTS assay to identify small molecule antagonists of the androgen receptor (AR) signaling pathway (AID 743035; active = well fitted inhibition curve with a large enough effect in the signal ratio in the repeat runs, not every such curve was filed as active; the % refers to the signal ratio; note: potency is the fitted concentration of half-maximal effect)
Procedure, shortened: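 Cell line: GeneBLAzer AR-UAS-bla GripTite (HEK293). Stimulus: R1881 added after compound. Exposure: 16 h, 37C, 5% CO2. Readout: LiveBLAzer B/G FRET fluorescence after 2 h at room temperature.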

[7] = target: Androgen receptor (Homo sapiens) (UniProt P10275); experiment: qHTS assay to identify small molecule agonists of the androgen receptor (AR) signaling pathway (AID 743036; active = well fitted activation curve with a large enough effect in the signal ratio in the repeat runs, with a control signal flat, not every such curve was filed as active; the % refers to the signal ratio)
Procedure, shortened: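 HEK293 cells stably carrying a UAS-driven beta-lactamase reporter (GeneBLAzer AR-UAS-bla-GripTite) were plated at 2,000 cells/well, rested 4 h at 37C, then exposed to compounds in DMSO for 16 h. LiveBLAzer B/G FRET substrate was added for 2 h at room temperature; fluorescence read.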

[8] = target: Androgen receptor (Homo sapiens) (UniProt P10275); experiment: qHTS assay to identify small molecule agonists of the androgen receptor (AR) signaling pathway using the MDA cell line (AID 743040; note: nearly all actives have a fitted effect of over 20% in size; note: potency is the fitted concentration of half-maximal effect)
Procedure, shortened: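 Cells plated, 5 h at 37C/0% CO2; compound or DMSO pinned; 16 h at 37C; ONE-Glo added; luminescence measured after 30 min at room temperature. Reporter line: MDA-kb2 with MMTV-luciferase responsive to AR and GR.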

[9] = qHTS assay to identify small molecule antagonists of the androgen receptor (AR) signaling pathway using the MDA cell line - cell viability counter screen (AID 743041; note: nearly all actives have a fitted effect of over 45% in size)
Procedure, shortened: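 Cells were plated at 3,000 per well and left 5 h. Compounds in DMSO were then pinned in, followed by R1881. After 16 h at 37C, CellTiter-Fluor fluorescence gave viability.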

[10] = target: Androgen receptor (Homo sapiens) (UniProt P10275); experiment: qHTS assay to identify small molecule antagonists of the androgen receptor (AR) signaling pathway using the MDA cell line (AID 743042; note: nearly all actives have a fitted effect of over 55% in size)
Procedure, shortened: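 Antagonist mode: compounds plus R1881 agonist added to MDA-kb2 AR-luc cells, incubated 16 h at 37C. Luciferase reporter luminescence quantified, with multiplexed CellTiter-Fluor readout for cell viability.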

Androgen receptor (Homo sapiens), sequence (P10275 whole entry, looked up): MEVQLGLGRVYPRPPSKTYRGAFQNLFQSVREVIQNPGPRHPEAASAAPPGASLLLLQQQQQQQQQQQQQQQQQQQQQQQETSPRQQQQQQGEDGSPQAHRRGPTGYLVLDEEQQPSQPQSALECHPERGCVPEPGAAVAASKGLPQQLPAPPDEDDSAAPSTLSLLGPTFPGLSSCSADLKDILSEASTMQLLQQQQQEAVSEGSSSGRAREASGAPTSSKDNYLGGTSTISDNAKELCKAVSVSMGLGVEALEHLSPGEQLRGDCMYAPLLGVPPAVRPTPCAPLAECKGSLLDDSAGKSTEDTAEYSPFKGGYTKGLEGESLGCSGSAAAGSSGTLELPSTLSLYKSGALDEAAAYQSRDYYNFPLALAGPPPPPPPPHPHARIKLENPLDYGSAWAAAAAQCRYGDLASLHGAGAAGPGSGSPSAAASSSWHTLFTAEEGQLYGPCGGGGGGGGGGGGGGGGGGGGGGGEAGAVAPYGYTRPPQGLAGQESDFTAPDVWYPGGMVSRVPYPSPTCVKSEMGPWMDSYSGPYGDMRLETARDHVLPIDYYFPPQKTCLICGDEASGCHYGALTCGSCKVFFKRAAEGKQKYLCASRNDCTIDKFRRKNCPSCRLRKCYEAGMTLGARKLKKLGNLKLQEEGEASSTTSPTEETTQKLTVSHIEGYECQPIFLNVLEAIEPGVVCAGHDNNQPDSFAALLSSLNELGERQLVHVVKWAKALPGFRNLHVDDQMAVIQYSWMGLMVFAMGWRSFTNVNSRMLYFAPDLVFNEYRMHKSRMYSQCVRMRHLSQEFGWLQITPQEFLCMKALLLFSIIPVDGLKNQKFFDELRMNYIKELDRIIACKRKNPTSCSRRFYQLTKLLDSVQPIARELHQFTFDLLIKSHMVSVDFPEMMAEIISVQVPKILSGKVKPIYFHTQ

SMILES | outcome [1] | Potency [2] | Potency [3] | Potency [4] | outcome [5] | Potency [6] | outcome [7] | Potency [8] | Potency [9] | outcome [10]
C#CC(O)C(CC)CCCC (centres undefined) | inactive | inactive | inactive | inactive | inactive | inactive | inactive | inactive | inactive | inactive
CN(C)C(=O)Nc1ccccc1 | inactive | inactive | inactive | inactive | inactive | – | – | – | inactive | –
[O-][N+](=Nc1ccccc1)c1ccccc1 | inactive | inactive | inactive | 26.6 µM (active) and inactive | inactive | – | – | – | inactive | –
O=[N+]([O-])c1ccc(Oc2ccc([N+](=O)[O-])cc2)cc1 | inactive | inactive | inactive | inactive | inactive | – | – | – | inactive | –
C=CC(=O)OCCCCCC | inactive | inactive | inactive | inactive | inactive | – | – | – | inactive | –
CC12CCC(CC1=O)C2(C)C (centres undefined) | inactive | inactive | inactive | inactive | inactive | – | – | – | inactive | –
C[N+](C)(C)CC[N+]1(C)Cc2c(Cl)c(Cl)c(Cl)c(Cl)c2C1 | inactive | inactive | inactive | inactive | inactive | – | – | – | inactive | –
NC(N)=NS(=O)(=O)c1ccc(N)cc1 | inactive | inactive | inactive | inactive | inactive | inactive | inactive | inactive | inactive | inactive
CN(C)CCn1nnnc1SCC1=C(C(=O)O)N2C(=O)[C@@H](NC(=O)Cc3csc(N)n3)[C@H]2SC1 | inactive | inactive | inactive | inactive | inactive | inactive | inactive | inactive | inactive | inactive
CCCCc1ccc2cccc(S(=O)(=O)O)c2c1 | inactive | inactive | inactive | inactive | inactive | inactive | inactive | inactive | inactive | inactive
c1cc(CN2CCCCC2)cc(OCCCNc2nc3ccccc3s2)c1 | inactive | 13.3 µM (active) | 29.8 µM (active) | 23.7 µM (active) | inactive | – | – | – | inactive | –
CCCC(=O)O[C@]1(C(=O)CCl)[C@@H](C)C[C@H]2[C@@H]3CCC4=CC(=O)C=C[C@]4(C)[C@@]3(F)C(=O)C[C@@]21C | inactive | 6.68 µM (active) | 7.5 µM (active) | 13.3 µM (active) | inactive | 7.56 µM (active) | – | 0.006 µM (active) | – | inactive
CC(C)[N+](C)(C)CC(O)COc1cccc2ccccc12 (centres undefined) | inactive | inactive | inactive | inactive | inactive | – | – | – | inactive | –
CCCC(C)C(=O)O (centres undefined) | inactive | inactive | inactive | inactive | inactive | – | – | – | inactive | –
CCCC(C)CO (centres undefined) | inactive | inactive | inactive | inactive | inactive | inactive | inactive | – | inactive | inactive
COC(C(=O)O)c1ccccc1 (centres undefined) | inactive | inactive | inactive | inactive | inactive | – | – | – | inactive | –
CC(C)COC(=O)c1ccccc1O | inactive | inactive | 24.3 µM (active) | inactive | inactive | – | – | – | inactive | –
CC(C)CCCCCCN | inactive | inactive | inactive | inactive | inactive | – | inactive | inactive | inactive | inactive
c1ccc(SCCSc2ccccc2)cc1 | inactive | inactive | inactive | inactive | inactive | inactive | inactive | inactive | inactive | inactive

SMILES | outcome [1] | Potency [2] | Potency [3] | Potency [4] | outcome [5] | Potency [6] | outcome [7] | Potency [8] | Potency [9] | outcome [10]
OC/C=C/c1ccccc1 | inactive | inactive | inactive | inactive | inactive | – | – | – | inactive | –
Cc1c(C)n(CCN(C)C)c2ccc(C(=O)OCCN(C)C)cc12 | inactive | 11.9 µM (active) | 7.5 µM (active) | 13.3 µM (active) | inactive | – | – | – | inactive | –
C1=C\CC/C=C\CC/C=C\CC/1 | inactive | inactive | inactive | inactive | inactive | – | – | – | inactive | –
CC(C)(O)c1ccccc1 | inactive | inactive | inactive | inactive | inactive | – | – | – | inactive | –
NS(=O)(=O)c1cc2c(cc1C(F)(F)F)NC(Cc1ccccc1)NS2(=O)=O (centres undefined) | inactive | inactive | inactive | inactive | inactive | inactive | inactive | inactive | inactive | inactive
CCCCN(CCO)CCO | inactive | inactive | inactive | inactive | inactive | – | – | – | inactive | –
C=CCn1c(=O)n([C@@H]2O[C@H](CO)[C@@H](O)[C@H]2O)c2nc(N)[nH]c(=O)c21 | inactive | inactive | inactive | inactive | inactive | inactive | inactive | inactive | inactive | inactive
Nc1nc2c(ncn2CCC(CO)CO)c(=O)[nH]1 | inactive | 3.35 µM (active) | 5.96 µM (active) | 5.96 µM (active) | inactive | – | – | – | inactive | –
C=C(C)C(=O)OCCCCCCCCCCCCCCCCCC | inactive | inactive | inactive | inactive | inactive | – | – | – | inactive | –
COC(=O)C1=C(C)NC(C)=C(C(=O)OCC(C)=O)C1c1ccccc1[N+](=O)[O-] (centres undefined) | inactive | 5.96 µM (active) | 11.9 µM (active) | 10.6 µM (active) | – | – | – | – | – | –
NC(=O)c1ncn([C@@H]2O[C@H](CO)[C@@H](O)[C@H]2O)c1O | inactive | inactive | inactive | inactive | inactive | – | – | – | inactive | –
Cc1ccc(N)cc1[N+](=O)[O-] | inactive | inactive | inactive | inactive | inactive | inactive | inactive | inactive | inactive | inactive
COC(=O)CCCCCCCCC(=O)OC | inactive | inactive | inactive | inactive | inactive | – | – | – | inactive | –
COC(=O)CCCC(=O)O | inactive | inactive | inactive | inactive | inactive | – | – | – | inactive | –
O=C(O)C(O)[C@H](O)[C@@H](O)[C@H](O)[C@H](O)CO (some centres undefined) | inactive | inactive | inactive | inactive | inactive | – | – | – | inactive | –
CCCCCCC(=O)OCC | inactive | inactive | inactive | inactive | inactive | – | – | – | inactive | –
CCCc1ccccc1O | inactive | inactive | inactive | inactive | inactive | – | – | – | inactive | –
O=C(O)c1ccccc1S | inactive | inactive | inactive | inactive | inactive | – | – | – | inactive | –
CCc1cc(S(=O)(=O)O)c2cc(C(C)C)cccc1-2 | inactive | inactive | inactive | inactive | inactive | – | – | – | inactive | –

SMILES | outcome [1] | Potency [2] | Potency [3] | Potency [4] | outcome [5] | Potency [6] | outcome [7] | Potency [8] | Potency [9] | outcome [10]
Cc1ccc(Nc2ccc(O)c3c2C(=O)c2ccccc2C3=O)cc1 | inactive | inactive | inactive | inactive | inactive | – | – | – | inactive | –
CC(=O)N[C@@H](CCC(N)=O)C(=O)O | inactive | inactive | inactive | inactive | inactive | – | – | – | inactive | –
COc1cc(C)cc(O)c1 | inactive | inactive | inactive | inactive | inactive | – | – | – | inactive | –
OCC(O)[C@@H](O)[C@H](O)[C@H](O)CO[C@H]1O[C@H](CO)[C@@H](O)[C@H](O)[C@H]1O (some centres undefined) | inactive | inactive | inactive | inactive | inactive | – | – | – | inactive | –
CC(C=O)Cc1ccc(C(C)C)cc1 (centres undefined) | inactive | inactive | inactive | inactive | inactive | – | – | – | inactive | –
CC(C)CCCC(C)CCCC(C)CCCCC(C)CCCC(C)CCCC(C)C (centres undefined) | inactive | inactive | inactive | inactive | inactive | – | – | – | inactive | –
CC(C)(C)CC(C)(C)N | inactive | inactive | inactive | inactive | inactive | – | – | – | inactive | –
CC(C)=CCC/C(C)=C/C(=O)O | inactive | inactive | inactive | inactive | inactive | – | – | – | inactive | –
CCCCCOC(=O)Nc1nc(=O)n([C@@H]2O[C@H](C)[C@@H](O)[C@H]2O)cc1F | inactive | inactive | inactive | inactive | inactive | – | – | – | inactive | –
CCC(C)OC(=O)N1CCCCC1CCO (centres undefined) | inactive | inactive | inactive | inactive | inactive | – | – | – | inactive | –
COCc1ccc(COC)cc1 | inactive | inactive | inactive | inactive | inactive | – | – | – | inactive | –
CCC(C(=O)NC(N)=O)c1ccccc1 (centres undefined) | inactive | inactive | inactive | inactive | inactive | – | – | – | inactive | –
N#CC1(O)CCCCC1 | inactive | inactive | inactive | inactive | inactive | – | – | – | inactive | –
CC(=O)O[C@H](CC(=O)[O-])C[N+](C)(C)C | inactive | inactive | inactive | inactive | inactive | – | – | – | inactive | –
CO | inactive | inactive | inactive | inactive | inactive | – | – | – | inactive | –
COc1cccc(OC)c1 | inactive | inactive | inactive | inactive | inactive | – | – | – | inactive | –
COc1cc(C(=O)N2CCOCC2)cc(OC)c1OC | inactive | inactive | inactive | inactive | inactive | – | – | – | inactive | –
Nc1[nH]c(=O)ncc1F | inactive | inactive | inactive | inactive | inactive | – | – | – | inactive | –
